# PubChem BioAssay
# Calls of active or inactive are those of the source. Unless noted, no rule for the calls is given here.
# Legend:
# [1] = tested on: XIP peptide (Xip251-270) binding; assay: XIP fragment 251-270 binding compounds – biochemical, small-molecule microarray, fluorescence 635/667 nm, 0.1 µg/mL protein, primary screen (AID 1182); details: fluorescent protein binding, 635 nm, higher = more signal, called active from +8 up or from −8 down
# XIP peptide (Xip251-270) = assay: compounds binding XIP fragment 251-270 – biochemical, small-molecule microarray, fluorescence 635/667 nm, 0.5 µg/mL protein, primary screen (AID 1183); details: fluorescence 635 nm, higher = more signal
# [2] = blood-stage malaria parasite viability loss – strain 3D7, DAPI fluorescence, 100 nL, primary screen (AID 1184);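 also: parasites grown inside human red blood cells in medium with human serum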; details: P. falciparum 3D7 growth, 3 d, higher = more signal
# [3] = target: Homeobox protein Hox-A13 (Mus musculus) (UniProt Q62424); assay: disruptors of Hoxa13 oligonucleotide interaction – biochemical, fluorescence polarization, labeled oligonucleotide, primary screen (AID 1185); details: Hoxa13:DNA binding, 15 min, higher = more signal, called active from +8 up or from −8 down
# [4] = blockers of DNA damage checkpoint Chk1 activation – imaging, HeLa, hydroxyurea, phospho-Chk1 antibody, percent positive cells, primary screen (AID 1186); details: hydroxyurea-induced phospho-Chk1 immunofluorescence imaging, higher = more signal
# [5] = blockers of DNA damage checkpoint Chk1 activation – imaging, HeLa, hydroxyurea, phospho-Chk1 nuclear intensity, primary screen (AID 1187); details: hydroxyurea-induced phospho-Chk1 immunofluorescence imaging, higher = more signal
# Sequence of Homeobox protein Hox-A13 (Mus musculus) (Q62424 whole entry, looked up): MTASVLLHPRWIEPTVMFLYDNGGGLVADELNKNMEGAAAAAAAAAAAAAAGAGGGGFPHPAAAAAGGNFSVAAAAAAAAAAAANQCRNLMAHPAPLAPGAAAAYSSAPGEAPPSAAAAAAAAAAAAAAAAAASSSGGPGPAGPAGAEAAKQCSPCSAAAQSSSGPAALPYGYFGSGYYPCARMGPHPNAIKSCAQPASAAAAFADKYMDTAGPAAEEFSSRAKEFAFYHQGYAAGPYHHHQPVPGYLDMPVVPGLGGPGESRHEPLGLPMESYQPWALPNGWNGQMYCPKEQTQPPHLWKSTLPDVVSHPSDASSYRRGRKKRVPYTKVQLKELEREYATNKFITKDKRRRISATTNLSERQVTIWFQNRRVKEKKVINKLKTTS
Compound,composite z-score [1],composite z-score (XIP peptide (Xip251-270)),z-score [2],z-score [3],z-score [4],z-score [5]
COc1ccc(CCNC(=O)[C@@H]2c3ccccc3C(=O)N(Cc3ccccc3OC)[C@H]2c2ccc(CO)cc2)cc1,0.675 (inactive),0.393,-0.996,-4.7 (inactive),-0.0274 (inactive),-0.213 (inactive)
CC1CC/C=C\[C@H]2OC34C=CCN(Cn5nnc6ccccc65)C(=O)[C@H]3N(CCCCCCO)C(=O)[C@@H]4C2C(=O)O1 (some centres not stated),0.0152 (inactive),0.217,0.21,-3.02 (inactive),-0.481 (inactive),-0.521 (inactive)
CCCCC(O)C1C=CC2C(=O)N(c3ccccc3)C(=O)C2N1Nc1ccc(C#N)cc1 (configuration not stated),1 (inactive),0.109,0.832,-3.62 (inactive),0.194 (inactive),0.404 (inactive)
COCCOC(=O)N1C(=O)[C@@]2(c3cc(C#CCC(C(=O)OC)C(=O)OC)ccc31)[C@H](C(=O)Nc1nc3ccccc3s1)[C@H]1C(=O)O[C@H](c3ccccc3)[C@H](c3ccccc3)N1[C@@H]2c1ccc(O)cc1,0.224 (inactive),0.599,-1.52,-1.93 (inactive),0.119 (inactive),0.359 (inactive)
O=C1O[C@@H](c2ccccc2)[C@@H](c2ccccc2)N2[C@@H](c3ccc(OCCO)cc3)[C@]3(C(=O)Nc4ccc(C#CC5(O)CCCCCC5)cc43)[C@@H](C(=O)Nc3nc4ccccc4s3)[C@H]12,0.813 (inactive),0.667,-1.59,1.03 (inactive),0.234 (inactive),0.42 (inactive)
CC(C)(C)N1CC=CC23O[C@@H]4C=CCCOC(=O)C4[C@H]2C(=O)N(CCCCCCO)[C@@H]3C1=O (some centres not stated),1.14 (inactive),0.202,-0.143,-3.77 (inactive),-0.327 (inactive),0.222 (inactive)
O=C1c2ccccc2[C@@]2(Cc3ccccc3N(Cc3ccccc3)C2=O)[C@H](c2ccc(CO)cc2)N1Cc1ccccc1Cl,0.0408 (inactive),0.311,0.689,-0.299 (inactive),-0.0672 (inactive),0 (inactive)
COC(=O)[C@@]1(Cc2ccc(OC)cc2)[C@H]2c3cc(C(=O)N4CCCC4)n(Cc4c(CO)[nH]cc(C)c4=O)c3C[C@H]2CN1C(=O)c1ccccc1,1.1 (inactive),0.523,-1.56,-5.39 (inactive),-0.166 (inactive),0.0081 (inactive)
Cc1ccc(S[C@]2(C(=O)NC(C)C)CC(=O)N(C3CCCCC3)[C@@H]2c2ccc(CO)cc2I)cc1,0.814 (inactive),0.864,-1.31,-4.43 (inactive),0.243 (inactive),0.202 (inactive)
C=CCC(OC(C)=O)[C@@H]1[C@@H](N(Cc2cccc3ccccc23)C(=O)c2ccc(-c3ccccc3)cc2)c2cc(OCCCO)ccc2N1C(=O)Cc1ccc2ccccc2c1 (some centres not stated),-0.419 (inactive),-0.347,0.0788,-0.896 (inactive),0.547 (inactive),0.582 (inactive)
[N-]=[N+]=NCc1ccccc1[C@@H]1OC(c2ccc(OCCCO)cc2)=N[C@]1(Cc1ccccc1N=[N+]=[N-])C(=O)NCC(O)CO (some centres not stated),1.45 (inactive),0.5,-2.31,-2.19 (inactive),-0.168 (inactive),0.0749 (inactive)
COC(=O)[C@@]1(Cc2ccc(F)cc2)[C@H]2c3cc(C(=O)N(C)C)n(CCc4ccc(O)c(O)c4)c3C[C@H]2CN1C(=O)c1ccccc1,-0.574 (inactive),0.162,0.162,-3.03 (inactive),-0.361 (inactive),0.0787 (inactive)
COc1ccc(C(O)C2C=CC3C(=O)N(c4ccccc4)C(=O)C3N2Nc2ccc([N+](=O)[O-])cc2)c2ccccc12 (configuration not stated),0.314 (inactive),0.685,-1.32,-0.935 (inactive),0.219 (inactive),-0.404 (inactive)
COc1ccc([Si](C)(C)[C@@H]2[C@@H](CC(=O)N3CCC[C@H]3CO)O[C@]3(C(=O)N(Cc4ccc(N5CCOC5=O)cc4)c4ccccc43)[C@H]2C)cc1,0.56 (inactive),0.727,0.309,-3.21 (inactive),-1.03 (inactive),-0.48 (inactive)
CCCCC(=C=CC[C@H](O)c1ccc(CO)o1)CCO,0.234 (inactive),0.552,1.13,-4.55 (inactive),0.818 (inactive),0.392 (inactive)
C=C(CCCC)/C(=C/C[C@@H](OC(C)=O)c1ccc(CO)o1)c1cnc2ccccc2c1,0.714 (inactive),0.811,-1.38,-4.99 (inactive),0.196 (inactive),-0.109 (inactive)
C=CCC(OC(C)=O)[C@@H]1[C@@H](N(Cc2cccc3ccccc23)C(=O)Cc2ccc(OC)cc2)c2cc(OCCCO)ccc2N1C(=O)c1ccc2ccccc2c1 (some centres not stated),-0.129 (inactive),0.174,-2.64,-2.33 (inactive),-0.325 (inactive),-0.0189 (inactive)
COc1ccc([Si](C)(C)[C@@H]2[C@@H](CC(=O)N(CCO)Cc3ccccc3)O[C@]3(C(=O)N(Cc4ccc(N5C(=O)c6cccc7cccc5c67)cc4)c4ccccc43)[C@H]2C)cc1,1.28 (inactive),0.577,-1.17,-1.19 (inactive),0.398 (inactive),-0.601 (inactive)
C=C(CCCC)/C(=C/C[C@H](OC(=O)c1ccncc1)c1ccc(OCCO)cc1)c1cnc2ccccc2c1,1.51 (inactive),0.754,-2.94,-2.83 (inactive),-0.658 (inactive),-0.869 (inactive)
CN(C)CCCC[C@@H]1NC(=O)[C@@H]2C[C@H](C(=O)NCCCCCCNC(=O)CS)[C@H](c3ccc(O)cc3)N2C1=O,0.237 (inactive),0.859,-0.0596,-1.31 (inactive),-0.282 (inactive),-0.405 (inactive)
COC(=O)[C@]1(Cc2ccccc2)N=C(c2ccc(OCCCO)cc2)O[C@@H]1c1ccccc1CN=[N+]=[N-],0.506 (inactive),0.753,-2.47,-1.89 (inactive),-0.623 (inactive),-0.631 (inactive)
CC(C)NC(=O)[C@@H]1c2ccccc2C(=O)N(Cc2ccc(OC(F)(F)F)cc2)[C@H]1c1ccc(CO)cc1,-0.514 (inactive),0.72,-1.58,-3.72 (inactive),0.244 (inactive),0.137 (inactive)
CC(C)N1C(=O)C[C@@](C(=O)NCCN2CCOCC2)(c2ccc([N+](=O)[O-])cc2)[C@H]1c1ccc(CO)cc1,0.534 (inactive),0.634,0.289,-2.52 (inactive),0.159 (inactive),0.451 (inactive)
CCOC(=O)C[C@H]1[C@H](OC(=O)Cc2ccc3c(c2)OCO3)[C@@H](NC(=O)Cc2ccc(OC)cc2)c2cc(OCCCO)ccc2N1C(=O)Cc1ccc(OC)cc1,-0.0299 (inactive),0.678,-1.99,-1.76 (inactive),-1.33 (inactive),-1.19 (inactive)
CC[C@@H]1C=C(C(=O)O)[C@H](c2ccc(OC)cc2)N1S(=O)(=O)c1ccc(C)cc1,1.98 (inactive),0.129,2.03,-2.62 (inactive),-0.745 (inactive),-1.26 (inactive)
O=C1O[C@H](c2ccccc2)[C@H](c2ccccc2)N2[C@H]1[C@@H](C(=O)O)[C@]1(C(=O)Nc3ccc(C#CCCO)cc31)[C@H]2c1ccc(OCCO)cc1,0.671 (inactive),0.856,-0.481,-5.39 (inactive),-0.255 (inactive),-0.132 (inactive)
N#Cc1ccc(-c2cccc(=O)o2)cc1,0.37 (inactive),-0.0086,0.944,0.108 (inactive),0.419 (inactive),0.674 (inactive)
